Screen size: about 3,400 compounds; about 840 (25%) were called active. Inconclusive results (about 11%) are left out.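 The calls were made as follows: active = fitted half-maximal concentration of signal decrease at or below twice the sample's top tested concentration; inconclusive = flat curve between -70 and -30 percent, or poor fit; inactive = flat within 30 percent, signal rise, or potency above limit.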 Only a sample is shown. Results with a measured potency or affinity are listed apart.

The nature of this assay: T. gondii growth inhibition with IFN-gamma, dose response, cell-based, ME49Luc, HeLa, luciferase, 72 h (AID 1259418). The following applies: T. gondii ME49Luc in IFN-y HeLa, hits give low values, -100% = high-dose IFN-γ control wells; at 19.5 µM unless noted.
In the case of `COC(=O)c1ccc(NC(=O)Nc2ccc(-c3nc(-c4ccccc4)co3)cc2)cc1`, the max activity was 75.7% [at 10 µM] (inactive).
As to `Cc1nc(CCNC(=O)C2CCN(C(=O)c3ccc(Br)o3)CC2)cs1`, the max activity was 9.93% [at 5 µM] (inactive).
On to `COc1cc(NC(=O)Nc2ccc(-c3nc(-c4ccc(C)cc4)co3)cc2)cc(OC)c1OC`, for which the max activity was -16.6% [at 0.68 µM] (inactive).
For `Cc1ccc(-c2coc(-c3ccc(NC(=O)c4cccs4)cc3)n2)cc1`, the max activity was 20.5% [at 0.35 µM] (inactive).
In the case of `COc1cc(C(=O)Nc2ccc(-c3nc(-c4cc(C)ccc4C)co3)cc2)cc(OC)c1OC` it was -22.7% [at 0.16 µM] (inactive); in that of `Cc1ccc(C)c(-c2coc(-c3ccc(NC(=O)c4cccs4)cc3)n2)c1`, 62.5% (inactive); in that of `COC[C@H]1CN(C)C[C@]12CCN(C(=O)c1cc3ccccc3s1)C2`, 13.1% (inactive).
Next, `COc1ccccc1-c1nc(C)c(-c2ccc(SCC(=O)OCc3ccccc3)nn2)s1`: 8.29% [at 10 µM] (inactive).
In the case of `Cc1oc(-c2cccc(Cl)c2)nc1CSc1nc2c(c(=O)[nH]1)CN(Cc1ccc(F)cc1)CC2`, the max activity is 15.7% (inactive).
Consider `Cc1cccc(C)c1NC(=O)CN1CCC2(CC1)N=C(c1ccc(F)cc1)C(=O)N2`, for which the max activity was 10% [at 1.35 µM] (inactive).
Next, `Cc1nc(OCC(=O)Nc2cccc(Cl)c2C)c2ccccc2n1`: 33.5% [at 0.16 µM] (inactive); `Cc1ccc(CSC2=Nc3ccccc3C3=NC(CC(=O)NCc4ccc(F)cc4)C(=O)N23)cc1` (stereo not drawn): 13.6% [at 1.35 µM] (inactive); `COc1ccc(CNC(=O)CC2N=C3c4ccccc4N=C(SCc4ccccc4F)N3C2=O)cc1` (stereo not drawn): 17.8% [at 10 µM] (inactive).
As to `COc1ccc(CNC(=O)CCC2N=C3c4ccccc4N=C(SCc4ccc(C)cc4)N3C2=O)cc1` (stereo not drawn), the max activity was 16.4% [at 1.35 µM] (inactive).
With `COc1ccc(CNC(=O)CC2N=C3c4ccccc4N=C(SCc4cccc(F)c4)N3C2=O)cc1` (stereo not drawn), the max activity is 12.5% [at 1.35 µM] (inactive).
Consider `CCCCNC(=O)CC1N=C2c3ccccc3N=C(SCc3ccc(F)cc3)N2C1=O` (stereo not drawn), for which the max activity is 8.45% [at 2.6 µM] (inactive).
As to `COc1ccc(CNC(=O)CC2N=C3c4ccccc4N=C(SCc4ccc(C)cc4C)N3C2=O)cc1` (stereo not drawn), the max activity is -42% (inactive).
As to `CCOc1ccccc1-c1nc(CSc2nc3c(c(=O)[nH]2)CN(Cc2ccccc2)CC3)c(C)o1`, the max activity is 18.7% (inactive).
In the case of `O=C1CCc2cc(NC(=O)C3CCC3)ccc2N1` it was -4.89% [at 0.68 µM] (inactive); in that of `CCC(=O)N1CCC2(CC1)Nc1cc(F)ccc1-n1cccc12`, 8.79% [at 0.68 µM] (inactive); in that of `CC1CCCN(c2nc(-c3ccc(Cl)cc3)nc3ccccc23)C1` (stereo not drawn), -6.84% [at 2.6 µM] (inactive).
In the case of `COc1ccccc1-c1nc(C)c(-c2ccc(SCc3cccc(C)c3)nn2)s1`, the max activity is 12.4% [at 10 µM] (inactive).
As to `COCCCNC1=NCCNC12CCN(S(=O)(=O)c1ccc(C)c(C)c1)CC2`, the max activity was 15.1% [at 0.16 µM] (inactive).
As to `Clc1ccccc1CSc1nc(NC2CCCCC2)c2ccccc2n1`, the max activity is 13.8% (inactive).
Next, `Cc1ccc(-c2nc3c(s2)CN(C(=O)Nc2ccccc2C(F)(F)F)CC3)cc1`: 101% [at 10 µM] (inactive); `COc1ccc(-c2nc(Nc3cc(C)ccc3C)c3ccccc3n2)cc1`: 25.6% (inactive).
Turning to `CCCNC(=O)N1[C@H](C#N)[C@@H](c2ccc(-c3ccccc3F)cc2)[C@H]1CO`, the max activity is -20.5% [at 0.6 µM] (inactive).
As to `CCCNC(=O)N1[C@H](C#N)[C@H](c2ccc(-c3ccccc3F)cc2)[C@H]1CO`, the max activity was -14.6% (inactive).
Regarding `CCc1nc(OCC(=O)Nc2cc(Cl)c(OC)cc2OC)c2ccccc2n1`, the max activity was 17% [at 0.16 µM] (inactive).
As to `COc1ccc(OC)c(NC(=O)N2CCc3nc(-c4ccc(C)cc4)sc3C2)c1`, the max activity was 13.3% (inactive).
In the case of `CN1C(=O)CCc2cc(NC(=O)c3ccco3)ccc21` it was 172% (inactive); in that of `COc1ccc(OC)c(NC(=O)N2CCc3nc(-c4ccccc4)sc3C2)c1`, 6.12% (inactive); in that of `CCC(C(=O)N1CCC[C@@H]1C(=O)NCCc1csc(-c2ccccc2)n1)c1ccccc1` (stereo partly drawn), 13.1% [at 2.6 µM] (inactive).
In the case of `Cc1ccc(CN2CCCn3nc(C(=O)N4CCC(N5CCCCC5)CC4)cc3C2=O)cc1` it was -18.3% [at 5 µM] (inactive); in that of `O=C(Nc1ccc(-c2nc(-c3ccccc3)co2)cc1)NC1CCCCC1`, 71.1% (inactive); in that of `Cc1ccc(-c2nc(Cn3nnc(-c4nc(-c5ccc(Br)cc5)no4)c3C)c(C)o2)cc1`, 26.9% (inactive).
In the case of `Cc1cccc(-c2noc(-c3ccc(N4CCC(N5CCCCC5)CC4)nc3)n2)c1` it was 26.5% [at 10 µM] (inactive).
On to `Fc1cccc(-c2noc(-c3ccc(N4CCC(N5CCCCC5)CC4)nc3)n2)c1`, for which the max activity was 21.6% [at 5 µM] (inactive).
`O=C(Cn1cccc1-c1nc(-c2ccccc2)cs1)N1CCC(N2CCCCC2)CC1`: the max activity is 7.65% [at 10 µM] (inactive).
With `Cc1ccc(Nc2ncnc3c2cnn3-c2ccc(Cl)cc2)cc1`, the max activity was 81.3% [at 10 µM] (inactive).
Regarding `O=C(Nc1ccc(Br)cc1)Nc1ccc(-c2nc(-c3ccccc3)co2)cc1`, the max activity was -11.6% (inactive).
Consider `CCc1cc(C(=O)Nc2ccc(C)cc2-c2cc(C)[nH]n2)c2c(C)noc2n1`, for which the max activity is 19.5% [at 10 µM] (inactive).
Next, `O=C(NCCN1CCCC1)[C@H]1[C@H](CO)[C@H]2Cn3c(cccc3=O)[C@H]2N1Cc1ccccn1`: 48.1% (inactive).
As for `C=CCN1C(=O)COC2(CCN(Cc3ccc(C)s3)CC2)C1C` (stereo not drawn), the max activity is 27.2% (inactive).
In the case of `COc1ccc(NC(=O)CN2CCC3(CC2)N=C(c2ccc(F)cc2)C(=O)N3)cc1OC`, the max activity is -16.1% [at 10 µM] (inactive).
Turning to `Cc1ccc2c(c1)cc(S(=O)(=O)c1ccccc1)c(=O)n2CC(=O)N1CCCC1`, the max activity is -8.58% [at 5 µM] (inactive).
On to `Cc1ccc2c(c1)cc(S(=O)(=O)c1ccccc1)c(=O)n2CC(=O)N1CCCCC1`, for which the max activity was -6.78% [at 0.68 µM] (inactive).
With `Clc1ccccc1-c1nc(NCCN2CCCc3ccccc32)c2ccccc2n1`, the max activity was 37.1% (inactive).

These data come from PubChem BioAssay AID1259418 (Broad Institute, 2018).
